Values without a mark were called inactive. The rule behind the calls is not given here.
Assays:
[1] = test system: Botulinum neurotoxin type F light chain protease (Clostridium botulinum); assay: Botulinum neurotoxin type F light chain protease inhibition, multiplex microsphere flow cytometry, validation set (AID 588459); conditions: multiplex microsphere protease substrate cleavage assay, at 10 µM, active compounds read high
[2] = molecular target: Botulinum neurotoxin type A (Clostridium botulinum) (UniProt P0DPI0); assay: BoNT/A light chain protease inhibitors, biochemical, multiplex microsphere flow cytometry, validation set (AID 588460); conditions: at 10 µM, active compounds read high
Botulinum neurotoxin type A (Clostridium botulinum), sequence (P0DPI0 whole entry, looked up): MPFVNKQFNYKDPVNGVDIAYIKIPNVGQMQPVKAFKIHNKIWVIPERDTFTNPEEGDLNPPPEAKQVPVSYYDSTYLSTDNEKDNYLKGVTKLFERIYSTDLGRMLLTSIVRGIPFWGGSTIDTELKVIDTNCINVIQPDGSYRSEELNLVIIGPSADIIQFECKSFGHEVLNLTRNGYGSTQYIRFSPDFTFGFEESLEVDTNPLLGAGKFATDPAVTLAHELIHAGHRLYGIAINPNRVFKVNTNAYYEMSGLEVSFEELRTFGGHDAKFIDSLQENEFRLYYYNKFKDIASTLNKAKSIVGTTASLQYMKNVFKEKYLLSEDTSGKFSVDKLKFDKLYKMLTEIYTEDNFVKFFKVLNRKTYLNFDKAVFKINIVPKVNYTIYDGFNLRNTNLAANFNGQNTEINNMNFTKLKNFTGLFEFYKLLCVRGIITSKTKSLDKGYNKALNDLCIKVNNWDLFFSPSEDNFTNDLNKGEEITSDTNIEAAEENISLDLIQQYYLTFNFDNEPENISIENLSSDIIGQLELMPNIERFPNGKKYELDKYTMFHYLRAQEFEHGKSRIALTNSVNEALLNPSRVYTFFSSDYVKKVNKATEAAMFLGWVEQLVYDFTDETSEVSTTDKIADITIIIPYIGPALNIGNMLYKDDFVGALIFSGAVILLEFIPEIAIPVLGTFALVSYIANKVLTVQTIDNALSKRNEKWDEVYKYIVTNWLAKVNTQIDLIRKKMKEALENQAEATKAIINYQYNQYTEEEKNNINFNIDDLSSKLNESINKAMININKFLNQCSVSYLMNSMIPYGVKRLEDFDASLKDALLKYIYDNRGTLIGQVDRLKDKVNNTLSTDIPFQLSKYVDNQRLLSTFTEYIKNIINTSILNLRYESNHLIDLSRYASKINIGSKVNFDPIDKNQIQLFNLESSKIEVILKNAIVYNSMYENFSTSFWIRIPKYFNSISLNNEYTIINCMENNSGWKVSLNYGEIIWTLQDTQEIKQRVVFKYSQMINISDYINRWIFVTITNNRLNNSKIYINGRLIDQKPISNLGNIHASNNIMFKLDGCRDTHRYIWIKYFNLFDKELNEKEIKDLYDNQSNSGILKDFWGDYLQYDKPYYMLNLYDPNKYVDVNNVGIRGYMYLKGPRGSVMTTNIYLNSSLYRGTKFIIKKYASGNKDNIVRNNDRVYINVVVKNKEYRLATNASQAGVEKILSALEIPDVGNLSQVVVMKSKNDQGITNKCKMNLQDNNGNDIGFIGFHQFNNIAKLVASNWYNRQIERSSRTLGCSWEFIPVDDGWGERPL

[3] = molecular target: Lethal factor (Bacillus anthracis) (UniProt P15917); assay: Lethal factor protease inhibitors, Bacillus anthracis, multiplex microsphere cleavage assay, validation set (AID 588461); conditions: flow cytometry, at 10 µM, active compounds read high
Lethal factor (Bacillus anthracis), sequence (P15917 whole entry, looked up): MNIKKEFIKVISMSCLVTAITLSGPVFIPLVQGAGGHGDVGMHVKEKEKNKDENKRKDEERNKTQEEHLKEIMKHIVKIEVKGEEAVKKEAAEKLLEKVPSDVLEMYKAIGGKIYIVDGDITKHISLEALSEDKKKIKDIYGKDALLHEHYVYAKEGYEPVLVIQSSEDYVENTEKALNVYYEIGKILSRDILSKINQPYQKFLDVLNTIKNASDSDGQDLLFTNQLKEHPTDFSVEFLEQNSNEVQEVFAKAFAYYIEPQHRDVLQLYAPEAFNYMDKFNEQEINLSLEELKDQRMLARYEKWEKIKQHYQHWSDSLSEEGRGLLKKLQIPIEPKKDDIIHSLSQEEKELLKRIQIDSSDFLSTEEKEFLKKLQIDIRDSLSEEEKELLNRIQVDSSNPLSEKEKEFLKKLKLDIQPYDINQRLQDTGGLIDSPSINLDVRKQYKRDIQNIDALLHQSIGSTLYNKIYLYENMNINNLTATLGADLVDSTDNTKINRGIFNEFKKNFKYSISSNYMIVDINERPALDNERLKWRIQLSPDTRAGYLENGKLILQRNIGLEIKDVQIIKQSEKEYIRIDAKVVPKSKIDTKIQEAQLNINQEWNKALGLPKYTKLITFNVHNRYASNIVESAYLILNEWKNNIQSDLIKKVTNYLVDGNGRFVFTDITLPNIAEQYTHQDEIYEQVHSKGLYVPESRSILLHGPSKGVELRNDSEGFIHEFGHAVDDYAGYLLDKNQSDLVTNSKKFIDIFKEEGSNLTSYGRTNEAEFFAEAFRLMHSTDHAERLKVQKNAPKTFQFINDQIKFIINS

| SMILES | inhibition [1] [%] | inhibition [2] [%] | inhibition [3] [%] |
| --- | --- | --- | --- |
| CC(=O)SC1CC2=CC(=O)CCC2(C)C2CCC3(C)C(CCC34CCC(=O)O4)C12 (centres undefined) | 0 | 0.1 | -5.9 |
| CCOCCCNCc1cn(-c2ccc(F)cc2F)nc1-c1ccccc1C | -0.4 | -1.9 | -0.3 |
| Cn1c(=O)c2[nH]cnc2n(C)c1=O | 2.7 | -2 |  |
| CN(C(=O)C(Cl)Cl)c1ccc(OC(=O)c2ccco2)cc1 | 1.7 | 0.7 | -0.8 |
| Cc1ccccc1-c1coc2cc(O)ccc2c1=O | -3.4 | 0.2 | 1.6 |
| NC12CC3CC(CC(C3)C1)C2 | -1.1 | -0.6 |  |
| CC(C)Oc1cccc(C(=O)N2CCCC2)c1 | 2.3 | -0.3 | -5.2 |
| CCc1c(C(C)=O)oc2ccc3c(C)cc(=O)oc3c12 | -1.2 | -2.4 | -2.4 |
| CCCCNC(=O)NS(=O)(=O)c1ccc(C)cc1 | 1.1 | 1.1 | 1 |
| COc1ccc2oc(-c3ccco3)cc(=O)c2c1 | 3 | -0.8 | -7 |
| CC(NCCC(c1ccccc1)c1ccccc1)c1ccccc1 (centres undefined) | -5.9 | -1.1 | 3.4 |
| CC(=O)C1=C(O)C(=O)OC1c1ccc(C)cc1 (centres undefined) | 9.7 | 1.4 | -4.5 |
